# The panel holds about 83,000 compounds, 20% with a hit somewhere; the sample as a whole holds those more often.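 Negative percent growth values reflect cell death: -40 means 40% of the cells present at the start died, and -100 means all died.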 The source made the active and inactive calls. The calls were made as follows: active = growth percent below 10; inactive = the rest.
# Test system: PC-3 prostate
# Assay: NCI-60 one-dose screen, 48 h (100 = growth as untreated, 0 = no growth, -100 = all killed)
# Conditions: 10 µM unless noted
row,SMILES,growth
1,O=C(N/N=C/c1ccccc1O)c1ccccc1O,39.6% (inactive)
2,NC(=S)NNC1CCCCC1,87.7% (inactive)
3,CCN1CCN(Cc2ccc(NC(=O)Nc3cccc(-n4ccc5c(NC(=O)c6ccccc6)nccc54)c3)cc2C(F)(F)F)CC1,66.4% (inactive)
4,CN(C)c1ccc(/C=c2\s/c(=C\C(=O)C(C)(C)C)[nH]c2=O)cc1,85.2% (inactive)

# Test system: SK-MEL-5 melanoma
# Assay: as above
# Conditions: 10 µM unless noted
row,SMILES,growth
1,CCCCC(=O)Nc1nc2ccc(SCCC)cc2s1,42.7% (inactive)
2,CC(C)(C)C(=O)/C=c1/[nH]c(=O)/c(=C/c2ccccc2O)s1,42% (inactive)
3,CC[C@@]1(O)C(=O)OCc2c1cc1n(c2=O)Cc2c-1nc1ccccc1c2/C=N/OC(C)(C)C,-66.3% (active)
4,COc1ccc(OC)c(NCC(=O)n2nc(/C=C\c3ccc(O)c(OC)c3)cc2/C=C\c2ccc(O)c(OC)c2)c1,9.05% (active)
5,O=C1OC(=O)C2C3CC(c4ccccc43)C12 (stereo unspecified),112% (inactive)
6,COc1ccc2c(c1)OC(N)=C(C#N)C2c1ccc(F)cc1 (stereo unspecified),22.6% (inactive)
7,S=C=NP1(N=C=S)=NP(N=C=S)(N=C=S)=NP(N=C=S)(N=C=S)=NP(N=C=S)(N=C=S)=N1 (stereo unspecified),98.6% (inactive)
8,COc1cc(-c2nc(N)n(CC(=O)Nc3ccc(/C(C)=N\O)cc3)n2)cc(OC)c1OC,97.9% (inactive)
9,COc1cc2ncnc(Oc3ccc(NC(=O)Nc4ccc(CN5CCOCC5)c(C(F)(F)F)c4)c4ccccc34)c2cc1OC,-26.5% (active)
10,COc1ccc(-c2c(C#N)cnc(N)c2-c2nc3cc(C)c(C)cc3[nH]2)cc1,32.2% (inactive)
11,c1ccc(CNCCN(CCNCc2ccccn2)Cc2ccc3ccccc3c2)nc1,-43.1% (active)
12,C=C1C(=O)O[C@H]2[C@H]1CC/C(C(=O)Nc1ccc(OC)c(C(N)=O)c1O)=C\CC[C@@]1(C)O[C@@H]21,86.7% (inactive)
13,Cc1ccc2oc(=O)cc(C3C(C#N)=C(N)Oc4c3ccc3ccccc43)c2c1 (stereo unspecified),61.1% (inactive)
14,COc1ccc(-c2nn(-c3ccc(NC(=O)c4cc(C(F)(F)F)cc(C(F)(F)F)c4)cc3)cc2-c2ccncc2)cc1Cl,69.1% (inactive)
15,Cc1cccc(NCS(=O)(=O)O)c1,99.7% (inactive)
16,O=C(O)c1ccccc1C(=O)c1ccc(I)cc1,102% (inactive)

row,SMILES,growth
1,CC1(C)CC(=O)C2=C(C1)OC1=C(C(=O)CC(C)(C)C1)C2c1ccc(OCc2cn(-c3ccc(F)cc3F)nn2)cc1,58.4% (inactive)
2,CC(C)(CCN=C(N)Nc1ccccn1)c1ccc(C(F)(F)F)cc1,-91.4% (active)
3,CC(=O)c1cc2c(c(O)c1C)C(=O)C(=O)c1c(O)cccc1-2,-97.9% (active)
4,O=C(Nc1ccc(F)cc1)Nc1ccc(Cl)c([N+](=O)[O-])c1,22% (inactive)
5,C#C[C@H](O)/C=C/CCCCCCC#C[C@H](O)CC[C@@H](O)C#CCCCCCC/C=C/[C@@H](O)C#C,91.9% (inactive)
6,O=C(Nc1ccc(-n2cc(-c3ccncc3)c(-c3ccc(O)c(Cl)c3)n2)cc1)c1ccc(Cl)c(C(F)(F)F)c1,-46.7% (active)
7,Cc1nccc2c3ccc(OCc4cn(Cc5ccc(Br)cc5)nn4)cc3n(CCCc3ccccc3)c12,81.1% (inactive)
8,NCC(=O)NS(=O)(=O)OC[C@H]1O[C@@H](n2cnc3c(N)ncnc32)[C@H](O)[C@@H]1O,-0.341% (active)
9,C[C@H]1C=C(C[C@@H](O)CC#CC#CCCCCC[C@@H](O)[C@H]2CCC(=O)O2)C(=O)O1,99.8% (inactive)
10,CN1CCN(C(=O)/C=C/c2ccc([N+](=O)[O-])o2)CC1,90.1% (inactive)
11,OCc1cnccc1NC12CC3CC(CC(C3)C1)C2,98.3% (inactive)
12,Nc1nccc(=S)[nH]1,111% (inactive)
13,COc1cc(C(=O)N2CCN(C(=O)c3cc(OC)c(OCc4ccccc4)cc3N)CC2)c(N)cc1OCc1ccccc1,71.4% (inactive)
14,C[C@@H]1CC2C3C[C@H](F)C4=CC(=O)C=C[C@]4(C)[C@@]3(F)[C@@H](O)C[C@]2(C)[C@@]1(O)C(=O)CO (stereo partly specified),90.4% (inactive)
15,CCCCCn1ncc(-c2c(O)c(O)cc3c(O)c(-c4c(C)cc5c(-c6cnn(CCCCC)n6)c(O)c(O)cc5c4O)c(C)cc23)n1,-49.2% (active)
16,COc1ccc(NC(=O)COCCOCCNC[C@@H]2C(=O)O[C@H]3[C@H]2CC/C(COC(=O)OC/C2=C/CC[C@@]4(C)O[C@H]4[C@H]4OC(=O)[C@@H](CN(C)C)[C@@H]4CC2)=C\CC[C@@]2(C)O[C@@H]32)c(O)c1C(N)=O,85.7% (inactive)
